This is part of a sample that, as a whole, favours compounds with a hit. Of some 79,000 tested, about 15% had one in any assay. Activity calls are given as the source filed them. Cut-off read from the data, not from the text of the source: active = growth inhibition above about 70%; inactive = the rest.
How the values were obtained:
[1] = NCI Yeast Anticancer Drug Screen. Data for the rad52 strain (AID 147);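 note: 0% = growth of vehicle-treated control cultures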; details: S. cerevisiae rad52 mutant growth inhibition, hits give high values
Outline: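 Measured: yeast growth inhibition. System: strain with a defined DNA damage repair alteration. Reference: vehicle-treated control cultures.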

[2] = NCI Yeast Anticancer Drug Screen. Data for the wt1 strain (AID 149);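 note: 0% = growth of vehicle-treated wt1 cultures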; details: S. cerevisiae wt1 strain (SPY 50644) growth inhibition, hits give high values
Outline: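 Using yeast strain wt1, compound-induced growth inhibition was determined against vehicle-treated cultures.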

[3] = NCI Yeast Anticancer Drug Screen. Data for the rad50EPP+ strain (AID 151);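 note: 0% = growth of vehicle-treated control cultures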; details: S. cerevisiae rad50 mutant strain, hits give high values
Outline: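 One strain with a rad50 alteration (rad50EPP+) was compound-treated, its growth then compared to that of vehicle controls.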

[4] = NCI Yeast Anticancer Drug Screen. Data for the rad50 strain (AID 155);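 note: 0% = growth of vehicle-only cultures of the same strain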; details: S. cerevisiae rad50 strain growth inhibition, hits give high values
Outline: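 Relative growth inhibition (compound vs vehicle) was measured in yeast with a defined repair-gene alteration.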

[5] = NCI Yeast Anticancer Drug Screen. Data for the mec2-1 strain (AID 157); details: S. cerevisiae mec2-1 strain, hits give high values
Outline: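 Test agents were screened against the mec2-1 yeast strain, with defined DNA repair or cell cycle alteration. Growth was scored as inhibition against vehicle-only controls.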

[6] = NCI Yeast Anticancer Drug Screen. Data for the rad14 strain (AID 159);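 note: 0% = growth of vehicle-treated control cultures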; details: S. cerevisiae rad14 strain growth inhibition, hits give high values
Outline: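 Screen for anticancer potential: a yeast strain altered in DNA damage repair is grown with compound, and reduced growth is quantified against vehicle controls.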

[7] = NCI Yeast Anticancer Drug Screen. Data for the sgs1 mgt1 strain (AID 161);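 note: 0% = growth of cultures given vehicle only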; details: S. cerevisiae sgs1 mgt1 strain, hits give high values
Outline: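 Genetically altered yeast, compound exposure, growth inhibition relative to vehicle.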

[8] = NCI Yeast Anticancer Drug Screen. Data for the CLN2oe strain (AID 163);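 note: 0% = growth of vehicle-only control cultures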; details: S. cerevisiae CLN2oe strain, hits give high values
Outline: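 Here, growth inhibition in a cell-cycle-altered yeast strain after compound exposure was quantified against vehicle control growth.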

[9] = NCI Yeast Anticancer Drug Screen. Data for the cln2 rad14 strain (AID 165);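 note: 0% = growth equal to vehicle treated cultures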; details: S. cerevisiae cln2 rad14 strain, hits give high values
Outline: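 Growth of compound-exposed yeast (cln2 rad14 genotype) measured and expressed as inhibition relative to vehicle.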

[10] = NCI Yeast Anticancer Drug Screen. Data for the bub3 strain (AID 167); details: S. cerevisiae bub3 mutant strain, hits give high values
Outline: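 Screening used yeast with an engineered genetic alteration affecting cell cycle control. Compound-exposed cultures were compared with vehicle cultures, and reduced growth was taken as inhibition.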

[11] = NCI Yeast Anticancer Drug Screen. Data for the wt2 strain (AID 169);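 note: 0% = growth of vehicle-treated yeast cultures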; details: S. cerevisiae wt2 strain growth inhibition, hits give high values
Outline: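 Genetically defined yeast strains from a DNA-repair/cell-cycle panel were used. Compound-exposed yeast growth was measured, and the inhibition was calculated relative to vehicle treatment.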

[12] = NCI Yeast Anticancer Drug Screen. Data for the mlh1 strain (AID 171);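 note: 0% = growth of vehicle-treated control cultures of the same strain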; details: S. cerevisiae mlh1 strain growth inhibition, hits give high values
Outline: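 Here the genetically defined yeast mutant is grown with each compound, and the extent to which its growth falls below that of vehicle-exposed cells is reported.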

[13] = NCI Yeast Anticancer Drug Screen. Data for the mlh1 rad18 strain (AID 175); details: S. cerevisiae mlh1 rad18 strain growth inhibition, hits give high values
Outline: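 In this whole-cell yeast screen, a strain with altered DNA damage repair is challenged with compound, and its growth is measured against matched vehicle-treated controls.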

[14] = NCI Yeast Anticancer Drug Screen. Data for the rad18 strain (AID 177); details: S. cerevisiae rad18 mutant growth inhibition, hits give high values
Outline: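 Screen uses a yeast strain with a defined lesion in DNA damage repair; compound effect is read as loss of growth compared to untreated vehicle cultures.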

[15] = NCI Yeast Anticancer Drug Screen. Data for the sgs1 strain (AID 173);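 note: 0% = growth of vehicle-only control cultures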; details: S. cerevisiae sgs1 mutant, hits give high values
Outline: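 Relative growth inhibition, referenced to vehicle, was determined in a yeast strain with a defined alteration affecting DNA damage repair or cell cycle control after compound exposure.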

[16] = at 5.0 µM (retest, dose inferred, filed as 0.5)
[17] = at 50.0 µM (retest, dose inferred, filed as 5.0)

Measured: growth inhibition

CCNc1ccc2c(c1)C(=O)N(OS(C)(=O)=O)C2=O
inactive: [1]; at 1.2 µM 1% | [1]; at 3.7 µM 1% | [1]; at 11.0 µM 5% | [1]; at 33.0 µM 23% | [2]; at 1.2 µM 1% | [2]; at 3.7 µM 5% | [2]; at 11.0 µM 4% | [2]; at 33.0 µM 10% | [2]; at 100.0 µM 31% | [3]; at 1.2 µM 7% | [3]; at 3.7 µM 6% | [3]; at 11.0 µM 7% | [3]; at 33.0 µM 11% | [3]; at 100.0 µM 27% | [4]; at 1.2 µM 2% | [4]; at 3.7 µM 2% | [4]; [16] 4% | [4]; at 11.0 µM 8% | [4]; at 33.0 µM 18% | [4]; [17] 18% | [5]; at 1.2 µM 6% | [5]; at 3.7 µM 10% | [5]; [16] 4% | [5]; at 11.0 µM 14% | [5]; at 33.0 µM 21% | [5]; [17] 23% | [5]; at 50.0 µM 61% | [5]; at 100.0 µM 7% | [6]; at 1.2 µM 3% | [6]; at 3.7 µM 0% | [6]; at 11.0 µM 3% | [6]; at 33.0 µM 16% | [6]; at 100.0 µM 34% | [7]; [16] 3% | [7]; [17] 12% | [8]; at 1.2 µM 5% | [8]; at 3.7 µM -6% | [8]; at 11.0 µM 4% | [8]; at 33.0 µM 15% | [8]; at 100.0 µM 40% | [9]; [16] 8% | [9]; [17] 21% | [9]; at 50.0 µM 69.6% | [10]; at 1.2 µM -2% | [10]; at 3.7 µM -2% | [10]; [16] -1% | [10]; at 11.0 µM 0% | [10]; at 33.0 µM 8% | [10]; [17] 12% | [10]; at 50.0 µM 24.5% | [10]; at 100.0 µM 26% | [11]; at 1.2 µM 0% | [11]; at 3.7 µM 1% | [11]; at 11.0 µM 1% | [11]; at 33.0 µM 6% | [11]; at 100.0 µM 41% | [12]; at 1.2 µM 3% | [12]; at 3.7 µM 3% | [12]; at 11.0 µM 5% | [12]; at 33.0 µM 12% | [12]; at 100.0 µM 42% | [13]; [16] -3% | [13]; [17] 23% | [14]; at 1.2 µM 4% | [14]; at 3.7 µM 2% | [14]; at 11.0 µM 3% | [14]; at 33.0 µM 14%
active: [1]; at 100.0 µM 79% | [4]; at 50.0 µM 96.8% | [4]; at 100.0 µM 88% | [7]; at 50.0 µM 85.6% | [13]; at 50.0 µM 97% | [14]; at 100.0 µM 73%

O=C1C=CC(=Nc2ccccc2)c2ccccc21
active: [1]; at 100.0 µM 77% | [3]; at 100.0 µM 70% | [4]; at 33.0 µM 88% | [4]; [17] 70% | [4]; at 100.0 µM 85% | [10]; at 33.0 µM 84% | [10]; [17] 94% | [10]; at 50.0 µM 82.3% | [10]; at 100.0 µM 88% | [12]; at 100.0 µM 82% | [15]; at 100.0 µM 76% | [13]; [17] 87% | [14]; at 33.0 µM 84% | [14]; at 100.0 µM 80%
inactive: [1]; at 1.2 µM 1% | [1]; at 3.7 µM 5% | [1]; at 11.0 µM 20% | [1]; at 33.0 µM 55% | [2]; at 1.2 µM 8% | [2]; at 3.7 µM 12% | [2]; at 11.0 µM 21% | [2]; at 33.0 µM 38% | [2]; at 100.0 µM 45% | [3]; at 1.2 µM 3% | [3]; at 3.7 µM 8% | [3]; at 11.0 µM 28% | [3]; at 33.0 µM 53% | [4]; at 1.2 µM 3% | [4]; at 3.7 µM 15% | [4]; [16] -8% | [4]; at 11.0 µM 65% | [4]; at 50.0 µM 37.9% | [5]; at 1.2 µM 5% | [5]; at 3.7 µM 10% | [5]; [16] 22% | [5]; at 11.0 µM 19% | [5]; at 33.0 µM 28% | [5]; [17] 43% | [5]; at 50.0 µM 45.3% | [5]; at 100.0 µM 44% | [6]; at 1.2 µM -1% | [6]; at 3.7 µM 1% | [6]; at 11.0 µM 12% | [6]; at 33.0 µM 38% | [6]; at 100.0 µM 58% | [7]; [16] 30% | [7]; [17] 60% | [7]; at 50.0 µM 31.6% | [8]; at 1.2 µM -2% | [8]; at 3.7 µM -4% | [8]; at 11.0 µM 6% | [8]; at 33.0 µM 43% | [8]; at 100.0 µM 39% | [9]; [16] -17% | [9]; [17] 32% | [9]; at 50.0 µM 24.6% | [10]; at 1.2 µM 12% | [10]; at 3.7 µM 37% | [10]; [16] 65% | [10]; at 11.0 µM 62% | [11]; at 1.2 µM 8% | [11]; at 3.7 µM 17% | [11]; at 11.0 µM 35% | [11]; at 33.0 µM 54% | [11]; at 100.0 µM 69% | [12]; at 1.2 µM 3% | [12]; at 3.7 µM 5% | [12]; at 11.0 µM 20% | [12]; at 33.0 µM 67% | [15]; at 1.2 µM 5% | [15]; at 3.7 µM 12% | [15]; at 11.0 µM 29% | [15]; at 33.0 µM 60% | [13]; [16] 27% | [13]; at 50.0 µM 36.5% | [14]; at 1.2 µM 2% | [14]; at 3.7 µM 6% | [14]; at 11.0 µM 37%
